Experimental data published in PubChem BioAssay AID1159580 (chemical genetic matrix, 2015).
Among all 5,500 compounds or so, about 2,000 (36%) were called active. Not shown: some 18% with an inconclusive outcome. No stated cut-off is given here; in the data, active means normalized growth mostly below about 0.91 (no sharp cut-off); inconclusive means no clear call, values can overlap the other calls; inactive means mostly above about 0.92. This is one part of the list.

Assay: chemical genetic growth profiling, strain panel (AID 1159580);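 further: tested at 20 µM; growth read once vehicle control cultures reached saturation at 30 °C; 1 = growth at the plate median or of vehicle wells; lower values mean less growth of the strain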
Settings: S. cerevisiae deletion strains, growth OD
[1] = locus YAL021C, strain ccr4, active compounds read low
[2] = locus YAL026C, strain drs2, active compounds read low
[3] = locus YAL030W, strain snc1, active compounds read low
[4] = locus YBL061C, strain skt5, active compounds read low
[5] = locus YBR009C, strain hhf1, active compounds read low
[6] = locus YBR023C, strain chs3, active compounds read low
[7] = locus YBR171W, strain sec66, active compounds read low
[8] = locus YBR231C, strain swc5, active compounds read low
[9] = locus YBR279W, strain paf1, active compounds read low
[10] = locus YCL011C, strain gbp2, active compounds read low
[11] = locus YCL016C, strain dcc1, active compounds read low
[12] = locus YCL061C, strain MRC1, active compounds read low
[13] = locus YCL069W, strain vba3, active compounds read low
[14] = locus YCR088W, strain abp1, active compounds read low
[15] = locus YDL005C, strain med2, active compounds read low
[16] = locus YDL040C, strain nat1, active compounds read low
[17] = locus YDR001C, strain nth1, active compounds read low
[18] = locus YDR069C, strain doa4, active compounds read low
[19] = locus YDR137W, strain rgp1, active compounds read low
[20] = locus YDR159W, strain sac3, active compounds read low
[21] = locus YDR297W, strain sur2, active compounds read low
[22] = locus YDR334W, strain swr1, active compounds read low
[23] = locus YDR335W, strain msn5, active compounds read low
[24] = locus YDR392W, strain spt3, active compounds read low
[25] = locus YEL003W, strain gim4, active compounds read low
[26] = locus YEL037C, strain rad23, active compounds read low
[27] = locus YEL061C, strain CIN8 (second series), active compounds read low
[28] = locus YER015W, strain faa2, active compounds read low
[29] = locus YER016W, strain bim1, active compounds read low
[30] = locus YER111C, strain swi4, active compounds read low
[31] = locus YER155C, strain BEM2 (second series), active compounds read low
[32] = locus YFR010W, strain ubp6, active compounds read low
[33] = locus YGL167C, strain pmr1, active compounds read low
[34] = locus YGL173C, strain kem1, active compounds read low
[35] = locus YGL227W, strain vid30, active compounds read low
[36] = locus YGL240W, strain doc1, active compounds read low
[37] = locus YGL253W, strain hxk2, active compounds read low
[38] = locus YHR013C, strain ard1, active compounds read low
[39] = locus YHR027C, strain rpn1, active compounds read low
[40] = locus YHR142W, strain chs7, active compounds read low
[41] = locus YJL092W, strain hpr5, active compounds read low
[42] = locus YJL095W, strain BCK1 (second series), active compounds read low
[43] = locus YJL115W, strain asf1, active compounds read low
[44] = locus YJL129C, strain trk1, active compounds read low
[45] = locus YJL154C, strain vps35, active compounds read low
[46] = locus YJL164C, strain tpk1, active compounds read low
[47] = locus YJL166W, strain qcr8, active compounds read low
[48] = locus YJL187C, strain SWE1, active compounds read low
[49] = locus YKL160W, strain elf1, active compounds read low
[50] = locus YKR026C, strain gcn3, active compounds read low
[51] = locus YKR091W, strain srl3, active compounds read low
[52] = locus YLL001W, strain dnm1, active compounds read low
[53] = locus YLL026W, active compounds read low
[54] = locus YLL041C, strain sdh2, active compounds read low
[55] = locus YLR027C, strain aat2, active compounds read low
[56] = locus YLR221C, strain rsa3, active compounds read low
[57] = locus YLR258W, strain gsy2, active compounds read low
[58] = locus YLR262C, strain YPT6 (second series), active compounds read low
[59] = locus YLR320W, strain mms22, active compounds read low
[60] = locus YLR342W, strain FKS1, active compounds read low
[61] = locus YLR357W, strain rsc2, active compounds read low
[62] = locus YLR370C, strain arc18, active compounds read low
[63] = locus YLR384C, strain iki3, active compounds read low
[64] = locus YML120C, strain ndi1, active compounds read low
[65] = locus YMR058W, strain fet3, active compounds read low
[66] = locus YMR125W, strain sto1, active compounds read low
[67] = locus YMR129W, active compounds read low
[68] = locus YMR205C, strain PFK2, active compounds read low
[69] = locus YMR231W, strain pep5, active compounds read low
[70] = locus YNL071W, strain lat1, active compounds read low
[71] = locus YNL209W, strain ssb2, active compounds read low
[72] = locus YNL248C, strain rpa49, active compounds read low
[73] = locus YNL322C, strain KRE1 (second series), active compounds read low
[74] = locus YNR049C, strain mso1, active compounds read low
[75] = locus YOR001W, strain rrp6, active compounds read low
[76] = locus YOR070C, strain gyp1, active compounds read low
[77] = locus YOR080W, strain dia2, active compounds read low
[78] = locus YOR083W, strain WHI5, active compounds read low
[79] = locus YOR106W, strain vam3, active compounds read low
[80] = locus YOR265W, strain rbl2, active compounds read low
[81] = locus YOR270C, strain vph1, active compounds read low
[82] = locus YOR290C, strain snf2, active compounds read low
[83] = locus YPL051W, strain arl3, active compounds read low
[84] = locus YPL078C, strain atp4, active compounds read low
[85] = locus YPL106C, strain sse1, active compounds read low
[86] = locus YPL240C, strain hsp82, active compounds read low

Measured: normalized growth

CC12CCC(O)CC1CCc1ccccc12 (centres undefined)
active: [24] 0.634 | [58] 0.826
inactive: [1] 0.993 | [2] 0.972 | [3] 0.982 | [4] 0.967 | [5] 0.932 | [6] 0.967 | [7] 0.938 | [8] 0.998 | [9] 0.981 | [10] 0.981 | [11] 0.977 | [12] 0.967 | [13] 0.974 | [14] 0.978 | [15] 0.97 | [16] 0.979 | [17] 0.971 | [18] 0.984 | [19] 0.871 | [20] 0.936 | locus YDR195W, strain ref2 1 | [21] 0.971 | [22] 0.989 | [23] 0.972 | [25] 0.96 | [26] 0.98 | [27] 0.964 | [28] 0.983 | [29] 0.969 | [30] 0.96 | [31] 0.944 | [32] 0.979 | [33] 0.962 | [34] 0.957 | [35] 0.961 | [36] 0.901 | [37] 0.969 | [38] 0.974 | [39] 0.991 | [40] 0.973 | [41] 0.983 | [42] 0.99 | [43] 0.977 | [44] 0.92 | [45] 0.99 | [46] 0.968 | [47] 0.946 | [48] 0.971 | [49] 0.993 | [50] 0.954 | [51] 0.969 | [52] 0.991 | [53] 0.982 | [54] 0.974 | [55] 0.984 | [56] 0.98 | [57] 0.968 | [59] 0.906 | [60] 0.965 | [61] 0.935 | [62] 0.969 | [63] 0.993 | [64] 0.955 | [65] 0.97 | [66] 1 | [67] 0.961 | [68] 0.902 | [69] 0.988 | [70] 0.959 | [71] 0.988 | [72] 0.985 | [73] 0.959 | [74] 0.971 | [75] 0.967 | [76] 0.973 | [77] 0.968 | [78] 0.99 | [79] 0.966 | [80] 0.992 | [81] 0.94 | [82] 0.898 | [83] 0.986 | [84] 0.973 | [85] 1.01 | [86] 0.991

CC12CCC(OC(=O)c3ccccc3)CC1CCc1ccccc12 (centres undefined)
inactive: [1] 0.986 | [2] 0.99 | [3] 0.999 | [4] 0.995 | [5] 1 | [6] 0.995 | [7] 0.968 | [8] 0.939 | [9] 1.01 | [10] 1 | [11] 0.991 | [12] 0.998 | [13] 0.996 | [14] 0.984 | [15] 0.987 | [16] 0.979 | [17] 0.985 | [18] 0.98 | [19] 0.964 | [20] 0.99 | locus YDR195W, strain ref2 0.964 | [21] 0.995 | [22] 0.959 | [23] 0.997 | [24] 0.866 | [25] 0.985 | [26] 0.991 | [28] 0.998 | [30] 0.988 | [31] 0.967 | [32] 0.992 | [33] 0.981 | [34] 0.987 | [35] 0.986 | [36] 0.952 | [37] 1.01 | [38] 0.855 | [39] 0.999 | [40] 1.01 | [41] 0.989 | [42] 1 | [43] 0.989 | [44] 0.999 | [45] 0.992 | [46] 0.989 | [47] 1 | [48] 1 | [49] 1 | [50] 0.965 | [51] 0.984 | [52] 1.01 | [53] 0.993 | [54] 0.994 | [55] 1.01 | [56] 1 | [57] 1 | [58] 1.04 | [59] 1 | [60] 0.987 | [61] 0.986 | [62] 0.995 | [63] 1 | [64] 1 | [65] 1 | [66] 0.975 | [67] 0.986 | [68] 1.01 | [69] 0.99 | [70] 0.992 | [71] 0.997 | [72] 1.01 | [73] 0.982 | [74] 0.994 | [75] 0.999 | [76] 1.01 | [77] 0.965 | [78] 0.995 | [79] 1.01 | [80] 0.998 | [81] 1.06 | [82] 0.955 | [83] 1 | [84] 1.01 | [85] 0.992 | [86] 0.988
active: [27] 0.841 | [29] 0.907
